# From PubChem
# ANO1 block: mouse TMEM16A channel inhibition, primary screen; normalized B-score (activity score, 25-100; higher = stronger inhibition) at 10 µM; actives 1.2% (n = 310,000); Q8BHY3; HEK293 TMEM16A/YFP iodide influx fluorescence, ionomycin;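 active = ratio plate-corrected score three or more library SD toward inhibition, starting fluorescence score within five deviations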;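 also: score derived from kinetic fluorescence span divided by baseline fluorescence per well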
# CHT allo act: allosteric activators of human choline transporter CHT; CHT-expressing cells, membrane potential dye, choline EC20; hits give high values; LV-AA mutant CHT in HEK293 cells; B-score at 10 µM; actives 0.49% (n = 310,000); Q9GZV3; AID 488977;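 active = initial fluorescence not abnormally high and integrated response B-score, plate-corrected, over 3 SD above library mean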
# Target sequence (Q9GZV3 whole entry, looked up): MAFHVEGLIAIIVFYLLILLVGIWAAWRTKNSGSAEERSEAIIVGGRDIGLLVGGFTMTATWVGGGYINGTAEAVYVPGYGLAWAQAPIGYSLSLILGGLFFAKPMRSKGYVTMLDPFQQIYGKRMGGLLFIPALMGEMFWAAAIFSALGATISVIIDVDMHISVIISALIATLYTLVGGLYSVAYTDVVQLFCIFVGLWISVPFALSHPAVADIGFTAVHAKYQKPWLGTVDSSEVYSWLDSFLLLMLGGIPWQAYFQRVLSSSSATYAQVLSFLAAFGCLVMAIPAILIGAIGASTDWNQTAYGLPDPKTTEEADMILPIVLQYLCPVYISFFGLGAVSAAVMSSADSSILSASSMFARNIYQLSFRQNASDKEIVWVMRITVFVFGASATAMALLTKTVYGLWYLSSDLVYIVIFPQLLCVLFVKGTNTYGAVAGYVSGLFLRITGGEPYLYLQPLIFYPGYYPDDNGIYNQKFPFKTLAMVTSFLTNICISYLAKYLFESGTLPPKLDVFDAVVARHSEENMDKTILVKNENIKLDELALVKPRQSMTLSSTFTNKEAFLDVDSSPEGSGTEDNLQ
# TMEM16A act: mouse TMEM16A channel activation, primary screen; AID 623877; actives 0.3% (n = 340,000); HEK293 TMEM16A/YFP-H148Q/I152L, iodide quench fluorescence; hits give low values; B-score at 10 µM;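 active = fluorescence-ratio B-score plate-corrected deviation score at least 3 library SD below zero, with starting fluorescence score within 5 deviations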;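 also: channel opened by trigger with iodide after compound preincubation; score built on the fluorescence ratio of max minus min over baseline; more negative score means more quench and so TMEM16A activation or potentiation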
# PHOSPHO1 block: inhibitors of human PHOSPHO1 phosphatase | Q8TCT1 | recombinant PHOSPHO1, absorbance phosphatase assay | inhibition, % at 13.3 µM | actives 1.1% (n = 290,000) | AID 1565; in the data active = inhibition above about 60%
# HDAC3 inh: human HDAC3 inhibition | O15379 | recombinant HDAC3, fluorogenic peptide/trypsin coupled, fluorescence | inhibition, % at 8.3 µM | actives 0.15% (n = 320,000) | AID 2718; in the data active = inhibition above about 26%, passing the limit was not always enough; inconclusive = no clear call, values can overlap the other calls
# CHT block: human CHT choline transport inhibition; CHT-expressing cells, membrane potential dye, choline response; hits give low values; B-score at 10 µM; actives 0.86% (n = 310,000);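 active = B-score over 3 SD under the library average, and starting fluorescence ratio not unusually high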;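 also: choline stimulus applied at its EC90 after an EC20 pre-addition; B-score computed on integrated fluorescence ratio after choline addition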
# Numbers stand for hits; . = inactive; ? = inconclusive; / = no result given. The list is not random: actives were taken first. Their share in the collection is about 3.2%.
SMILES,ANO1 block,CHT allo act,TMEM16A act,PHOSPHO1 block,HDAC3 inh,CHT block
c1ccc2c(c1)-c1cccc3cccc-2c13,.,.,.,/,.,.
C[CH2][Hg][S]c1ccccc1C(=O)O,.,.,.,/,56,.
O=[N+]([O-])c1c2ccccc2cc2ccccc12,/,/,.,/,.,/
CCN(CC)c1ccc(/C=C2\C(=O)NC(=S)N(c3ccc(OC)cc3OC)C2=O)o1,.,.,.,/,.,.
Cc1ccc(OCC(=O)N2CCN(Cc3ccc4c(c3)OCO4)CC2)cc1,.,.,.,.,.,.
CC(=O)N[C@@H]1CC[C@@]2(O)[C@H]3Cc4ccc(O)c5c4[C@@]2(CCN3CC2CC2)[C@@H]1O5,/,/,.,/,/,/
CCCCn1c(=O)c(C(=O)Nc2cnccn2)c(O)c2ccccc21,100,.,/,.,.,.
N[C@@H](Cc1c[nH]c2ccccc12)c1nnc(SCc2ccc(F)cc2)o1,/,/,.,62,/,/
CN(C)c1ccc(NC(=O)CN2C(=O)CN=C(c3ccccc3)c3cc(Cl)ccc32)cc1,.,.,.,60,.,.
C[N+]1(C)[C@@H]2CC(OC(=O)[C@H](CO)c3ccccc3)C[C@H]1[C@@H]1O[C@@H]12 (stereo partly specified),.,.,.,.,.,.
CCC1C=CC=CC[C@H](C)[C@@H](O)[C@](C)(O)C(=O)[C@@H](C)[C@H](O)[C@@H](C)C(=O)[C@H](C)[C@@H](O)[C@H](C)C=CC(=O)OC2[C@@H](C)C(CC1)OC1(CC[C@@H](C)C(C[C@H](C)O)O1)[C@@H]2C (stereo partly specified),25,.,/,/,.,.
C/C1=C\[C@@H](C)C/C=C/[C@H]2[C@@H]3O[C@]3(C)[C@@H](C)[C@H]3[C@H](Cc4c[nH]c5ccccc45)NC(=O)[C@]32C(=O)/C=C/C(=O)[C@@H]1O,100,.,-11,.,.,.
N=c1c2c(n(Cc3ccc(Cl)cc3Cl)c3c1CCC3)CCCC2,.,6.4,.,.,.,.
CN(C)C=C1C(=O)N(C2CCCCC2)C(=O)N(C2CCCCC2)C1=O,.,.,.,.,.,-5.4
C[N+]12CCC(CC1)C(C#N)(N1CCOCC1)C2 (stereo unspecified),.,.,.,101,.,.
Nc1cc2nc3ccccc3nc2cc1N,.,.,.,60,.,.
CC(C)COC(=O)c1ccccc1C(=O)OCC(C)C,.,.,.,.,.,.
C=C(C=O)CC1CC(O)[C@]2(C)OC3CC4OC5C[C@]6(C)O[C@]7(C)CCC8OC9C[C@]%10(C)OC%11C(C)=CC(=O)OC%11CC%10OC9C[C@@H](C)C8OC7CC6O[C@]5(C)CC5OC5C4OC3CC2O1 (stereo partly specified),.,.,-8,.,.,.
O=C(O)c1cc[c]([Hg][Cl])cc1,.,.,.,/,95,-6.1
O=[N+]([O-])c1ccccc1-c1cc(-c2ccccc2)cc(-c2ccccc2)[n+]1Cc1ccccc1Cl,.,.,/,/,.,-5.3
N#CC(C#N)=NNc1ccc(-n2ccc(C(F)(F)F)n2)cc1,100,.,-4.6,.,.,.
C[C@]12CCC3C(CCC4=C/C(=N/OCC(=O)NC(CCC(=O)O)C(=O)O)CC[C@@]43C)C1CCC2O (stereo partly specified),.,.,.,.,.,.
COc1ccc(-[n+]2c(-c3ccccc3)cc(-c3ccccc3)cc2-c2ccccc2)cc1,100,.,/,/,.,.
O=[N+]([O-])c1ccccc1CCl,/,/,.,/,.,/
NC(=S)c1cn(C2OC(CO)C(O)C2O)c2ncnc(N)c12 (stereo unspecified),.,.,.,.,.,.
SMILES,ANO1 block,CHT allo act,TMEM16A act,PHOSPHO1 block,HDAC3 inh,CHT block
N#Cc1ccc(NC(=O)CCNC(=O)c2ccco2)cc1Cl,.,.,.,.,.,.
Nc1c2c(nc3ccccc13)CCN(Cc1ccccc1)C2,.,.,.,.,.,.
CCOc1cccc(CNCCc2c(C)[nH]c3ccc(OC(F)(F)F)cc23)c1O,100,.,.,.,.,.
CCOc1ccc(-n2c(O)c(C=Nc3ccc(NC(C)=O)cc3)c(=O)[nH]c2=O)cc1,.,.,.,.,.,.
CN(C)CCN(C(=O)COc1ccc(Cl)cc1)c1nc2cc3c(cc2s1)OCO3,.,.,.,63,.,.
O=[N+]([O-])c1ccc(N2CCNCC2)c2ncccc12,/,/,/,.,/,/
N=C1c2ccccc2CN1c1ncccn1,.,7.9,.,.,.,.
Cc1cccc(OP(=O)(Oc2ccccc2)OC(c2ccccc2)C(F)(F)F)c1 (stereo unspecified),.,.,.,.,?,.
CC(=O)OC(C)(C)/C=C/C(=O)[C@](C)(O)[C@H]1[C@H](O)C[C@@]2(C)[C@@H]3CC=C4[C@H](C[C@H](O)C(=O)C4(C)C)[C@]3(C)C(=O)C[C@]12C,/,/,.,.,/,/
CC12CCC3c4ccc(OC(=O)N(CCCl)CCCl)cc4CCC3C1CCC2O (stereo unspecified),/,/,.,/,/,/
COc1ccc(-n2c(-c3ccc(C)cc3)nc3ccccc3c2=O)cc1,.,.,-4.9,.,.,.
CCCN1CCCC(C(=O)c2cc(C)c(OC)c(C)c2)C1 (stereo unspecified),.,.,.,.,.,.
CC(C)=CCSc1nnc([C@@H](N)Cc2c[nH]c3ccccc23)o1,.,.,.,.,.,.
Cc1ccc(-c2nc3ccccc3c(=O)n2-n2cccc2)cc1,.,.,.,.,.,.
CCOc1cccc(OCC)c2c(C)[n+](CC3CCCO3)c(C)c1-2 (stereo unspecified),.,.,.,95,.,.
O=P(Nc1cccc(F)c1)(Oc1ccccc1F)Oc1ccccc1F,.,.,.,.,.,.
Clc1ccc(C[n+]2c(-c3ccccc3)cc(-c3ccccc3)cc2-c2ccccc2)cc1,25,.,.,/,.,-8.9
Cc1cc(C)n(-c2ccc(NN=C(C#N)C#N)cc2)n1,.,.,.,.,.,.
CCOc1ccc(-c2cc(C)[n+](CCO)c(-c3ccc(OCC)cc3)c2)cc1,.,.,.,.,.,.
COc1ccc(N2C(=O)NC(=O)/C(=C\c3ccc([N+](=O)[O-])s3)C2=O)cc1,.,.,-6.4,.,.,.
Cc1cc(-c2ccccc2)cc(-c2ccccc2)[n+]1CCc1ccccc1,25,.,.,/,.,.
CCN1C(=O)NC(=O)/C(=C/c2cc(C)n(-c3sc(C)c(C)c3C#N)c2C)C1=O,.,.,.,.,.,.
COc1ccc(OCC(=O)N2CCN(Cc3ccc(SC)cc3)CC2)cc1,100,.,.,.,.,.
FC(F)=C(F)CCSc1ncn[nH]1,.,.,.,.,.,.
COc1ccc(-c2cc(=O)oc3c(C)c(OC(C)C(=O)N4C[C@H]5C[C@@H](C4)c4cccc(=O)n4C5)ccc23)cc1 (stereo partly specified),.,.,.,.,.,.
CN1C(=O)C(=Cc2ccc(SC3CCCCC3)o2)C(=O)N(C)C1=O,.,.,.,.,.,.
COc1ccc(OC)c(N2C(=O)NC(=O)C3(Cc4cc(C)ccc4N(C)C3)C2=O)c1 (stereo unspecified),.,.,.,.,.,.
